Reference: ChEMBL document CHEMBL1961873, “Compounds: GSK PKIS; Assays: Nanosyn kinase panel” (2012)

Legend:
[1] = biological target: Rho-associated protein kinase 1 (Homo sapiens) (UniProt Q13464); details: at 1 µM;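 further: reported values are mean percent inhibition of ROCK1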
[2] = biological target: Rho-associated protein kinase 2 (Homo sapiens) (UniProt O75116); details: at 0.1 µM
[3] = biological target: Rho-associated protein kinase 2 (Homo sapiens) (UniProt O75116); details: at 1 µM
[4] = biological target: Ribosomal protein S6 kinase alpha-1 (Homo sapiens) (UniProt Q15418); details: at 0.1 µM
[5] = biological target: Ribosomal protein S6 kinase alpha-1 (Homo sapiens) (UniProt Q15418); details: at 1 µM
[6] = biological target: Ribosomal protein S6 kinase alpha-3 (Homo sapiens) (UniProt P51812); details: at 0.1 µM
[7] = biological target: Ribosomal protein S6 kinase alpha-3 (Homo sapiens) (UniProt P51812); details: at 1 µM
[8] = biological target: Ribosomal protein S6 kinase alpha-2 (Homo sapiens) (UniProt Q15349); details: at 0.1 µM
[9] = biological target: Ribosomal protein S6 kinase alpha-2 (Homo sapiens) (UniProt Q15349); details: at 1 µM
[10] = biological target: Ribosomal protein S6 kinase alpha-6 (Homo sapiens) (UniProt Q9UK32); details: at 0.1 µM;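 further: reported value is the mean inhibition of RSK4, from the GSK PKIS kinase inhibitor screen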
Chain of Ribosomal protein S6 kinase alpha-6 (Homo sapiens) (Q9UK32 whole entry): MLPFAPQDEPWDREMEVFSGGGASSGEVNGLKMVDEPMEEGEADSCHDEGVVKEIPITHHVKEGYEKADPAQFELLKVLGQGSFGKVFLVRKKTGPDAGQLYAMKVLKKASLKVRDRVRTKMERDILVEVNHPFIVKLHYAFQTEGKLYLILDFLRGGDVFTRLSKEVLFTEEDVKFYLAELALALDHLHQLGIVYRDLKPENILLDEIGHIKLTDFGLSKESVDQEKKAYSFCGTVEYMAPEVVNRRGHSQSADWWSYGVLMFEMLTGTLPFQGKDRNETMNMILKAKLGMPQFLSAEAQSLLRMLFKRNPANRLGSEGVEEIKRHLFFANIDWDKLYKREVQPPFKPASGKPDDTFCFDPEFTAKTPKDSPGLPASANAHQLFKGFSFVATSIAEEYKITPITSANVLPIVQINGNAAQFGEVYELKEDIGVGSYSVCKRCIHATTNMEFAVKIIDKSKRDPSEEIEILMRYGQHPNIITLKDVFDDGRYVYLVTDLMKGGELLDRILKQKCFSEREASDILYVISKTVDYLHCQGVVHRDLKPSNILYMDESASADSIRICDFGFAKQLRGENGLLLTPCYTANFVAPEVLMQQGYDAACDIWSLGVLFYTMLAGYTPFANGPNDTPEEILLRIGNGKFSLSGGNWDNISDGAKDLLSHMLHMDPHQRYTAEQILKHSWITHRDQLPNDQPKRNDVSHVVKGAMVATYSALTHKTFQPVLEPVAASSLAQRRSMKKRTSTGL

Chain of Rho-associated protein kinase 1 (Homo sapiens) (Q13464 2-1354 limits assumed): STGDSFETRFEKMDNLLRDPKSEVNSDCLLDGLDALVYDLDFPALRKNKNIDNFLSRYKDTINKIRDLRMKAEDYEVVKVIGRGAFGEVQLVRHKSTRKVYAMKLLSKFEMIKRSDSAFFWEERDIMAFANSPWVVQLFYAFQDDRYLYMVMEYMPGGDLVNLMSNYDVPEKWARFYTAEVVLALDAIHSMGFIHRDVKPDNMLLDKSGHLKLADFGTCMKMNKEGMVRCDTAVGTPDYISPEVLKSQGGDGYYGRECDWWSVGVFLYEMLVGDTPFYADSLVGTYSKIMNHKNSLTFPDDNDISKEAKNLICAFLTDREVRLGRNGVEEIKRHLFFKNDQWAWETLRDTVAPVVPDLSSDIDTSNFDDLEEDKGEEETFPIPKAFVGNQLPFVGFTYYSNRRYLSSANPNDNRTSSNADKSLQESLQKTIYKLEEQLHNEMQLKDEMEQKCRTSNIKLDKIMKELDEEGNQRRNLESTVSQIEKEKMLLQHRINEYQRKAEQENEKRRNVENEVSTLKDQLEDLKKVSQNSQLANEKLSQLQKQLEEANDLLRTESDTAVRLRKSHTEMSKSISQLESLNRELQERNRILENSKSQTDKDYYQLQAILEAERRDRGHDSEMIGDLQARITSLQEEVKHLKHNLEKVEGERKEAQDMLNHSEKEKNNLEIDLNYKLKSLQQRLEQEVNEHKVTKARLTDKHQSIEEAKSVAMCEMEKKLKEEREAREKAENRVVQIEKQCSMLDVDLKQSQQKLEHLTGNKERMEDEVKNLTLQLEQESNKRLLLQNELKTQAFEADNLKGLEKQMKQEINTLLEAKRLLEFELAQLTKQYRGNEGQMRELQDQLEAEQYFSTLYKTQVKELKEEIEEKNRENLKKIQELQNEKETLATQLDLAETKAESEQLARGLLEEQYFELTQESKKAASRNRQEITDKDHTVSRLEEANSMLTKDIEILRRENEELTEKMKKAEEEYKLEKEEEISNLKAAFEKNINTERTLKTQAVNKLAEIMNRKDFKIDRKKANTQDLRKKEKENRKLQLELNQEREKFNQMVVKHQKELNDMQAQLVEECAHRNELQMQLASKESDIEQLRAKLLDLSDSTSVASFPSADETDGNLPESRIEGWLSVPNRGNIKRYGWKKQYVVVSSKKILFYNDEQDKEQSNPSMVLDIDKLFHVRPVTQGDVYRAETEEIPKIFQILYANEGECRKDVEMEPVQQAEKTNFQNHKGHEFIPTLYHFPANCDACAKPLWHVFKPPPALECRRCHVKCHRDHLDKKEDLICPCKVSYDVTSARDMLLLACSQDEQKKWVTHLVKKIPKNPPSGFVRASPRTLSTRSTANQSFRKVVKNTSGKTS
Chain of Ribosomal protein S6 kinase alpha-2 (Homo sapiens) (Q15349 whole entry): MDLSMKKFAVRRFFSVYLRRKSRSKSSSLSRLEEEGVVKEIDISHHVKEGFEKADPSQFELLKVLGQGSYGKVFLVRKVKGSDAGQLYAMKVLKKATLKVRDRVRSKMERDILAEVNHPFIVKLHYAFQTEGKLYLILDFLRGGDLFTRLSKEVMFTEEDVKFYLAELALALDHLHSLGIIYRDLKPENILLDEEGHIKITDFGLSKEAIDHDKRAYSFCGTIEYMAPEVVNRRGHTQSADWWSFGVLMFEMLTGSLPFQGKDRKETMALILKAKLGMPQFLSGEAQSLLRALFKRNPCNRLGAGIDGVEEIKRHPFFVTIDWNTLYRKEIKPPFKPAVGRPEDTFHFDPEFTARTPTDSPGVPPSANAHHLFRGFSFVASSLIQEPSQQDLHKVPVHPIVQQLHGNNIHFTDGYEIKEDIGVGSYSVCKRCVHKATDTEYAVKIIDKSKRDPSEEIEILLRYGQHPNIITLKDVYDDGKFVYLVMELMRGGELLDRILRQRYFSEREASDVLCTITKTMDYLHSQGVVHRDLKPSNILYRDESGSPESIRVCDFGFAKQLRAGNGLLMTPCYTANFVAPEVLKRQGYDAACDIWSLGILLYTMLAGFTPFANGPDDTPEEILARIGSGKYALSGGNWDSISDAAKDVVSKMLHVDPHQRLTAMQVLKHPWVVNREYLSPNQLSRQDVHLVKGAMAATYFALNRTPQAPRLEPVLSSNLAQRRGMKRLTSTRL
Chain of Ribosomal protein S6 kinase alpha-1 (Homo sapiens) (Q15418 whole entry): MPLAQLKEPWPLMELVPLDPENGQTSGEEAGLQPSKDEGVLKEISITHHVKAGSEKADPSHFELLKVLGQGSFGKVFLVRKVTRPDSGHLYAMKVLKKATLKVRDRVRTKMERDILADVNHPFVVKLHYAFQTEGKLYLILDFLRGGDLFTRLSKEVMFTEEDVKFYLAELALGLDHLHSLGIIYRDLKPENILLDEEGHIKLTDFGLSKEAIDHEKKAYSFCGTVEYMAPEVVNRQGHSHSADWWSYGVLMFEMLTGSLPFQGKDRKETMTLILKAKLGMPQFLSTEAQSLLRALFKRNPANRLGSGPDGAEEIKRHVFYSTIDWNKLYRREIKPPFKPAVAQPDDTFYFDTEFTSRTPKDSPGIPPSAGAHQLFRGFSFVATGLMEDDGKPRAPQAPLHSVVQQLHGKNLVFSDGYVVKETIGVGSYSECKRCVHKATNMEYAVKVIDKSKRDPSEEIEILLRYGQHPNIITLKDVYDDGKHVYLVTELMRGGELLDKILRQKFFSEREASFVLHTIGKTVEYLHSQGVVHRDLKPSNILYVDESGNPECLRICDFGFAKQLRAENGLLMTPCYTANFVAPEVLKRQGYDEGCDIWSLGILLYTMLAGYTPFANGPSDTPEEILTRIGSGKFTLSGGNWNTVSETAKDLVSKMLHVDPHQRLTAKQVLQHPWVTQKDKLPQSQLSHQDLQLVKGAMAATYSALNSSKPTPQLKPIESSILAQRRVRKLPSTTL
Chain of Ribosomal protein S6 kinase alpha-3 (Homo sapiens) (P51812 whole entry): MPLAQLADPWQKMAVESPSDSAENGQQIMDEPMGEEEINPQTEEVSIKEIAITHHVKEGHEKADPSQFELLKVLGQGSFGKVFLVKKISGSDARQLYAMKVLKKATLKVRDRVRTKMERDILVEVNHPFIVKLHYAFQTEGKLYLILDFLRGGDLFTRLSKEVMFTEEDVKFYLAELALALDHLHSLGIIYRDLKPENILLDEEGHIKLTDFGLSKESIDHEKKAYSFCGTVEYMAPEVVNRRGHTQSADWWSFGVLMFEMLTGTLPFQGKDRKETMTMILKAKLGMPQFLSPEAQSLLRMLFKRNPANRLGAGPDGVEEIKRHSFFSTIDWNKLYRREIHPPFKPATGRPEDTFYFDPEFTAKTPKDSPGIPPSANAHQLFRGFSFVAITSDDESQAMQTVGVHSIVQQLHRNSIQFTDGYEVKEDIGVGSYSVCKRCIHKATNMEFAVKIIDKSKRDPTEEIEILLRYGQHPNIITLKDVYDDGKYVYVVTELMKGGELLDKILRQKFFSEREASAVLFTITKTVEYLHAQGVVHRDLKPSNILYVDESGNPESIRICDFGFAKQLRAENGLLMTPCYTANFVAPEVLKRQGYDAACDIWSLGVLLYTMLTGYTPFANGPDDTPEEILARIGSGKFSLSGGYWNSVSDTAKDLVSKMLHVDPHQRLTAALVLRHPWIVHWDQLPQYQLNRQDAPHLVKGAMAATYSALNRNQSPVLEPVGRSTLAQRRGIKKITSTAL

| SMILES | inhibition [1] [%] | inhibition [2] [%] | inhibition [3] [%] | inhibition [4] [%] | inhibition [5] [%] | inhibition [6] [%] | inhibition [7] [%] | inhibition [8] [%] | inhibition [9] [%] | inhibition [10] [%] |
| --- | --- | --- | --- | --- | --- | --- | --- | --- | --- | --- |
| Fc1cccc(COc2ccc(Nc3ncnc4sc(-c5cccs5)cc34)cc2Cl)c1 | 2.28 | 0.99 | 1.7 | -0.29 | -0.48 | -1.22 | -0.28 | 0.38 | 1.25 | -0.01 |
| Cc1cc(O)cc(C)c1/C=C/c1cncc(-c2nn[nH]n2)c1 | 1.86 | 2.66 | 2.33 | 2.97 | 1 | 1.94 | 1.24 | 3.53 | 3.85 | 2.1 |
| CCn1c(-c2nonc2N)nc2cncc(C(=O)N3CC[C@H](N)C3)c21 | – | 74.9 | 83.5 | 44.6 | 75.8 | 31.3 | 69.9 | 18.3 | 65.9 | 6.13 |
| COc1ccc(-c2nn3ncccc3c2-c2ccnc(Nc3ccc(Cl)c(C(F)(F)F)c3)n2)cc1 | 0.16 | 0.42 | 5.75 | 1.97 | 4.11 | 1.72 | 3.67 | 0.41 | 2.22 | 0.23 |
| COc1ccc2cc(-c3c(-c4ccncc4)nc(-c4ccc([S+](C)[O-])cc4)n3C)ccc2c1 (stereo not drawn) | 0.63 | 2.12 | -0.11 | 0.79 | 0.09 | 1.33 | 0.81 | 2.14 | 3.12 | 0.84 |
| Nc1ncnc2occ(-c3ccc(NC(=O)Nc4cccc(C(F)(F)F)c4)cc3)c12 | 19 | 11.1 | 46.9 | 4.59 | 33.8 | 2.15 | 26.1 | 7.44 | 52.9 | -0.29 |
| CS(=O)(=O)CCN(CC#N)Cc1ccc(-c2ccc3ncnc(Nc4ccc(OCc5cccc(F)c5)c(Cl)c4)c3c2)o1 | 1.43 | 0.1 | 0.19 | -0.47 | -0.29 | -1.25 | -1.73 | 0.79 | 0.34 | -0.25 |
| CCn1c(-c2nonc2N)nc2cncc(C(=O)N3CCNCC3)c21 | – | 3.45 | 4.33 | 1.84 | 3.1 | 0.8 | -0.05 | 3.17 | 3.01 | 1.32 |
| Nc1nc(-c2ccc3c(c2)C(=Cc2cc(Br)c(O)c(Br)c2)C(=O)N3)cs1 | -0.02 | -0.52 | 2.2 | -0.32 | 4.1 | -0.26 | 1.6 | -0.77 | 1.44 | -0.07 |
| CC1=C(C(=O)Nc2ccc3[nH]ncc3c2)C(c2ccc(F)cc2)NC(=O)N1 (stereo not drawn) | – | 64.1 | 74.5 | 2.36 | 15.7 | 2.28 | 11.2 | 2.36 | 7.93 | 2.07 |
| [O-][S+]1CCN(Cc2ccc(-c3ccc4ncnc(Nc5ccc(OCc6ccccc6)c(F)c5)c4c3)o2)CC1 | 1.51 | 0.14 | 0.33 | -0.15 | -0.56 | -0.51 | -0.78 | 1.48 | 1.83 | 0.96 |
| Cc1ccc(NC(=O)c2ccnc(N3CCCC3)c2)cc1-c1ccc(C(=O)NCC2CC2)cc1 | 7.68 | 5.19 | 7.89 | 3.15 | 5.01 | 2.42 | 6.09 | 3.89 | 5.23 | 2.53 |
| Nc1nc(-c2ccccn2)c(-c2ccc3ncccc3n2)s1 | 2.15 | 2.83 | 6.38 | 1.17 | 3.4 | 0.06 | 1.07 | 1.71 | 1.96 | 0.91 |
| Cc1nnc(-c2ccc(C)c(-c3ccc(C(=O)Nc4cccc(C#N)c4)cc3)c2)o1 | 0.62 | -0.03 | 3.81 | 1.66 | 3.77 | 1.23 | 2.97 | 0.46 | 2.89 | 0 |
| CCn1c(-c2nonc2N)nc2c(C#CC(C)(C)O)nc(OC[C@@H](N)c3ccccc3)cc21 | 37 | 7.79 | 45.9 | 2.16 | 21.4 | 3.04 | 26.8 | 0.98 | 12.9 | 2.62 |
| Cn1cc(C=C2C(=O)Nc3cccnc32)c2ccccc21 | 5.28 | 2.47 | 8.3 | 0.08 | 5.16 | – | – | 1.73 | 7.9 | 2.64 |
| O=C1NC(=O)C(c2ccc(Cl)cc2)=C1Nc1ccc(Cl)c(C(=O)O)c1 | 1.07 | -1.68 | -2.33 | -0.77 | -0.61 | -1.11 | -1.86 | -1.33 | -1.11 | -1.33 |
| COc1cc2ncn(-c3cc(O[C@H](C)c4ccccc4Cl)c(C(N)=O)s3)c2cc1OC | 3.85 | 4.45 | 13.6 | 3.9 | 18.7 | 3.39 | 16.4 | 2.9 | 10.6 | 3.57 |
| CC1=C(C(=O)Nc2ccc3[nH]ncc3c2)C(c2ccc3ccccc3c2)CC(=O)N1 (stereo not drawn) | – | 77 | 84.2 | 3.94 | 26.4 | 2.4 | 21.3 | 2.26 | 13.7 | 1.04 |
| CCN1CCC(CC(=O)Nc2n[nH]c3nc(-c4cccs4)c(Br)cc23)CC1 | -0.45 | -0.91 | 0.3 | -1.31 | -0.49 | -0.78 | -0.3 | -1.79 | 0.38 | -1.6 |
| O=C1Nc2ccc(C(=O)c3ccco3)cc2C1=Cc1cc(Cl)c(O)c(Cl)c1 | 7.03 | 2.19 | 12.1 | 3.17 | 11.9 | 0.85 | 6.32 | 1.45 | 9.07 | 1.47 |
| CCCN1CCC(Oc2cc(Nc3nc(Nc4cccc(F)c4C(N)=O)c4cc[nH]c4n3)c(OC)cc2Cl)CC1 | 8.85 | 1.22 | 7.48 | 0.01 | 7.33 | 0.89 | 3.26 | -0.12 | 0.95 | 1.35 |
| O=C1NC(=O)C(c2cccc(Cl)c2)=C1Nc1ccc(O)c(Cl)c1 | 0.49 | -0.28 | -2.05 | 1.2 | 7.59 | 1.93 | 14.1 | 3.16 | 19.8 | 3.63 |
| CCn1c(-c2nonc2N)nc2cnc(Oc3cccc(NC(=O)c4ccc(OCCN5CCOCC5)cc4)c3)cc21 | – | 90 | 90.5 | 26.1 | 70.6 | 12.2 | 54.6 | 15.6 | 61 | 2.18 |
| COc1ccc(-c2coc3ncnc(N)c23)cc1 | 3.53 | 3.52 | 1.94 | 1.72 | 0.94 | 1.05 | 1.66 | 2.4 | 2.21 | 1.93 |
| COC(=O)Nc1nc2cc(Oc3cccc(NC(=O)Nc4cc(C(F)(F)F)ccc4F)c3)ccc2[nH]1 | 0.94 | -1.5 | -0.89 | 0.53 | 0.21 | 0.36 | 1.19 | -0.64 | 2 | -0.63 |
| COc1cccc(-n2ncc3c(N/N=C/c4cccc(F)c4)ncnc32)c1 | 2.09 | 1.84 | 2.56 | 1.59 | 1.07 | 2.2 | 2.55 | 2.85 | 3.5 | 1.48 |
| COc1cc2c(cc1Nc1nc(N3CCc4ccccc43)c3cc[nH]c3n1)N(C(=O)CN(C)C)CC2 | 1.14 | 0.55 | -1.46 | 0.16 | 0.41 | 0.21 | -1.32 | 0.86 | 0.48 | 1.57 |
